Reference: PubChem BioAssay
Active and inactive are the calls of the source.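 Rule for the calls, unless noted: active = visual image review flags a hit and inhibition of aggregation exceeds 20%; inconclusive = visual hit but inhibition at or below 20%; inactive = no hit on visual image review.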

Key:
[1] = inhibitors of TNFa-induced NFkB p65 translocation, primary screen, imaging, HUVEC, MLSMR starter and 10KST1 sets (AID 438;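 active = inhibition above 20% together with a positive visual image hit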;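 note: compound added about 3h40 before a 20 min TNFalpha stimulation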;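 for inhibition: signal is the nuclear over cytoplasmic p65 intensity ratio per well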); conditions: HUVEC TNFa-induced p65 nuclear translocation; cell count: measured here: nuclei count (cytotoxicity indicator), at 2.08 µM; inhibition: at 2 µM, stronger effect = higher value, 0% TNFa-plus-vehicle, 100% no-TNFa wells
[2] = inhibitors of mutant huntingtin aggregation, primary screen, imaging, exon1htt(103Q)mCFP cells, high-content imaging (AID 483); conditions: exon1htt(103Q)mCFP cell line, aggregate imaging, at 2 µM; inhibition of aggregation: stronger effect = higher value; nuclei count: measured here: cell count, toxicity;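 note: compound exposure lasted 3 days before fixation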;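 for nuclei count: percent of the per-plate median nuclei count of sample wells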
[3] = inhibitors of E-selectin induction by TNFa, primary screen, imaging, HUVEC, immunofluorescence, MLSMR starter and 10KST1 sets (AID 487;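 active = visually confirmed hit in the image check and inhibition above 20%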;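 for inhibition: signal is fraction of cell area covered by stained E-selectin grains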;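 for nuclei count: 100% = median nuclei count of all wells on the same plate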); conditions: HUVEC TNFalpha-induced E-selectin immunofluorescence imaging, at 2 µM; inhibition: stronger effect = higher value; nuclei count: measured here: cell number, toxicity
[4] = target: Voltage-gated potassium channel subunit beta-2 (Rattus norvegicus) (UniProt P62483); experiment: KvBeta enzyme negative modulators, primary screen, biochemical, NADPH fluorescence (AID 622;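 active = fluorescence slope higher than the sample average by over 3 SD, cut at about -0.22 in these data, passing the limit was not always enough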;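 note: slope of raw intensity against log time taken from 70 to 1610 s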); conditions: recombinant KvBeta, 4-cyanobenzaldehyde reduction, at 10 µM, stronger effect = higher value
[5] = target: Voltage-gated potassium channel subunit beta-2 (Rattus norvegicus) (UniProt P62483); experiment: KvBeta positive modulators, primary screen, biochemical, NADPH fluorescence (AID 623;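 active = NADPH fluorescence slope more negative than the mean of all samples by about 3 SD, 99.7% confidence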;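 note: fluorescence intensity change per second fitted from 20 to 320 s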); conditions: Recombinant KvBeta, NADPH fluorescence decrease slope, 10 min; at 10 µM; stronger effect = lower value
[6] = target: Alpha-2C adrenergic receptor (Homo sapiens) (UniProt P18825); experiment: modulators of alpha2C/GIRK thallium flux, primary screen, cell-based, HEK293 alpha2C/GIRK1/2 (AID 624;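 active = fluorescence slope after compound addition differing from the mean of all screened samples at 99.7% confidence, in either direction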;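 note: slope of fluorescence ratio to pre-addition baseline per second over 15 to 24 s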); conditions: thallium flux BTC fluorescence, at 10 µM, actives lie on both sides
[7] = inhibitors of Sendai virus-induced IRF3 signaling, primary screen, TLR/RLR signaling modifier project, cell-based, Sendai virus stimulus, luciferase, 10K MLSCN set (AID 602276;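 active = inhibition at or above 50% at 10 µM; inactive = inhibition below 50%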;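 note: firefly luciferase from ISG56 promoter only with Renilla not read in this screen; 0% = Sendai virus plus DMSO and 100% = medium plus DMSO without virus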); conditions: HEK293 RL24 IRF3 luciferase reporter, at 10 µM, stronger effect = higher value
[8] = inhibitors of poly I:C-induced TLR3 signaling, primary screen, cell-based, poly I:C stimulus, luciferase, 10K MLSCN set (AID 602277;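 active = inhibition of the reporter signal at or above 50%; inactive = inhibition below 50%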); conditions: HEK293-TLR3 RL24 IRF3 luciferase reporter, at 10 µM, stronger effect = higher value

Chain of Voltage-gated potassium channel subunit beta-2 (Rattus norvegicus) (P62483 whole entry, looked up): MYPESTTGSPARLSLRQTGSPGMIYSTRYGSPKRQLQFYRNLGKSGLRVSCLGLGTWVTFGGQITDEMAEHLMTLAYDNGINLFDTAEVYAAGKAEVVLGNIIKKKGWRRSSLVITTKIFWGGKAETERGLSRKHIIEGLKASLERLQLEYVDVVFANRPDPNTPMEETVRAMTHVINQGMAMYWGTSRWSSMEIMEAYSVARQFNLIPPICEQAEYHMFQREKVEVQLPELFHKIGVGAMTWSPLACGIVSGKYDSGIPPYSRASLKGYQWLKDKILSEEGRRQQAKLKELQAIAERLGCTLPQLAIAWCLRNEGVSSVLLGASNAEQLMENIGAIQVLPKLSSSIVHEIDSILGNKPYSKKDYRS
Chain of Alpha-2C adrenergic receptor (Homo sapiens) (P18825 whole entry, looked up): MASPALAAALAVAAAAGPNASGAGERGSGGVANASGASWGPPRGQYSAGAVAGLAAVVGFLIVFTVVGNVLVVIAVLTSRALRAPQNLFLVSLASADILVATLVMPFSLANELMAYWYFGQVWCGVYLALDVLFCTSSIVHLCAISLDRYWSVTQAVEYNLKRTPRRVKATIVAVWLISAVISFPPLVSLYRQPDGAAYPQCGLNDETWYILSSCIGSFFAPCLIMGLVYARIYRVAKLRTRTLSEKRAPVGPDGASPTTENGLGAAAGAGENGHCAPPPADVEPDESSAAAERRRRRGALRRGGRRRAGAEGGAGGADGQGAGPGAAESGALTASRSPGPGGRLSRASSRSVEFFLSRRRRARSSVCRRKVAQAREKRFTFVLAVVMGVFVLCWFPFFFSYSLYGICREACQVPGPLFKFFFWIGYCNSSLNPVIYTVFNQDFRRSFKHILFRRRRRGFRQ

| SMILES | cell count [1] | inhibition [1] | inhibition of aggregation [2] | nuclei count [2] | inhibition [3] | nuclei count [3] | fluorescence slope [4] | NADPH fluorescence slope [5] | slope [6] | inhibition [7] | inhibition [8] |
| --- | --- | --- | --- | --- | --- | --- | --- | --- | --- | --- | --- |
| O=C(c1ccc(COc2c(F)c(F)c(F)c(F)c2F)o1)N1CCOCC1 | 701 | 2.8% (inactive) | 26.7% (inactive) | 79.8% | -25% (inactive) | 105% | -0.58 (inactive) | -3.8e-05 (inactive) | 0.0055 (inactive) | 10.5% (inactive) | 33.9% (inactive) |
| COC(=O)c1ccsc1NC(=O)CN1C(=O)CCC1=O | 479 | -5.9% (inactive) | 2.9% (inactive) | 86.8% | -15.8% (inactive) | 100% | -0.476 (inactive) | -3.2e-05 (inactive) | 0.0049 (inactive) | -11.8% (inactive) | -9.21% (inactive) |
| c1cc2c(cc1Cn1cnnn1)OCO2 | 599 | 2.1% (inactive) | -6.5% (inactive) | 107% | 26.6% (inactive) | 87.2% | -0.492 (inactive) | -6.9e-05 (inactive) | 0.00714 (inactive) | 13.3% (inactive) | 22.4% (inactive) |
| Cn1c(COc2ccc(Cl)cc2)nnc1SCC(=O)NC1CCCCC1 | 328 | -1.3% (inactive) | 19.6% (inactive) | 91.8% | -90.6% (inactive) | 107% | -0.545 (inactive) | -1.7e-05 (inactive) | 0.00395 (inactive) | -9.58% (inactive) | -7.85% (inactive) |
| COc1cccc(NC(=O)N2CCN(c3cccc(C)c3C)CC2)c1 | 647 | -5.2% (inactive) | -12.7% (inactive) | 75.8% | -139% (inactive) | 93.3% | -0.455 (inactive) | -4.9e-05 (inactive) | 0.00389 (inactive) | -24.5% (inactive) | -55.2% (inactive) |
| CCOc1ccccc1C(=O)Nc1nnc(CC)s1 | 537 | -12% (inactive) | 12.2% (inactive) | 59.9% | -6.2% (inactive) | 88% | -0.428 (inactive) | -2.5e-05 (inactive) | 0.00564 (inactive) | -6.19% (inactive) | -13.4% (inactive) |
| CC1(C)Cc2ccccc2C(N)=C1C#N | 331 | -0.8% (inactive) | 35.2% (active) | 71.1% | 9.4% (inactive) | 102% | -0.479 (inactive) | 2e-05 (inactive) | 0.00508 (inactive) | -11.4% (inactive) | -26.4% (inactive) |
| CCCC(=O)Nc1cccc(NC(=O)CN2CCN(c3ccccc3OC)CC2)c1 | 693 | -15.2% (inactive) | 17.6% (inactive) | 98.8% | -61.4% (inactive) | 104% | -0.481 (inactive) | -4.6e-05 (inactive) | 0.00587 (inactive) | -1.32% (inactive) | 11.7% (inactive) |
| COc1ccc2c(c1)C(C)=CC(C)(C)N2C(=O)C(C)N1C(=O)c2ccccc2C1=O (centres undefined) | 637 | 4.5% (inactive) | 7.1% (inactive) | 108% | 21.2% (inactive) | 118% | -0.612 (inactive) | -1.8e-05 (inactive) | 0.00489 (inactive) | 5.4% (inactive) | 5.89% (inactive) |
| COc1cccc(-n2ccnc2SCC(=O)N2CCc3ccccc32)c1 | 565 | -7.6% (inactive) | 3% (inactive) | 108% | 1.1% (inactive) | 89.7% | -0.536 (inactive) | -1e-05 (inactive) | 0.00609 (inactive) | -3.01% (inactive) | -5.47% (inactive) |
| Cc1ccc(-n2c(-c3ccncc3)nnc2-c2cccs2)cc1 | 456 | -3.2% (inactive) | -22.5% (inactive) | 104% | -55.2% (inactive) | 119% | -0.384 (inactive) | -4.2e-05 (inactive) | 0.0046 (inactive) | 11.8% (inactive) | 12.5% (inactive) |
| Cc1ccc(-c2noc(CN3CCN(c4ccccc4F)CC3)n2)cc1 | 468 | -2.6% (inactive) | -0.3% (inactive) | 84.1% | -30.6% (inactive) | 101% | -0.556 (inactive) | -3.7e-05 (inactive) | 0.00746 (inactive) | 14.7% (inactive) | 39% (inactive) |
| Cc1csc(NC(=O)c2cccs2)n1 | 464 | 1% (inactive) | 30.4% (inactive) | 83.3% | -47.5% (inactive) | 99.5% | -0.506 (inactive) | -4.8e-05 (inactive) | 0.00677 (inactive) | -38.4% (inactive) | -103% (inactive) |
| N#CC1=C(N)Oc2cc(O)ccc2C1C1CCCCC1 (centres undefined) | 527 | 0.6% (inactive) | 18.3% (inactive) | 103% | -33.8% (inactive) | 85.8% | -0.443 (inactive) | 1.3e-05 (inactive) | 0.00336 (inactive) | 14.1% (inactive) | 25.6% (inactive) |
